Bioassay records from PubChem.
SW480 rerep – DNA re-replication induction in SW480 cells | SW480 DNA re-replication, Hoechst DNA content imaging, 48 h | Potency, µM (top dose mostly 46.1 µM), actives largely listed as activators | 340,000 tested, 1.8% active; also: nearly all actives have a fitted effect of over 55% in size
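Treated cells incubate 48 hr (37 C, 5% CO2), are stained 40 min with Hoechst, and nuclear fluorescence is enumerated; a rise in nuclei with high DNA signal marks re-replication.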
MCF10A rereplic – inducers of DNA re-replication in MCF 10A breast cells; AID 624296; MCF 10A DNA re-replication, Hoechst nuclear intensity, 48 h; 350,000 tested, 2.9% active; Potency, µM (doses to about 46.1 µM), actives largely listed as activators; also: nearly all actives have a fitted effect of over 50% in size
RORg inh – blocks mouse ROR gamma transcriptional activity; Drosophila S2 Gal4-RORgamma UAS-luciferase reporter, 20 h; Potency, µM (series often up to 53.6 µM), usual class: inhibitors; 310,000 tested, 5.4% active; P51450; also: nearly all actives have a fitted effect of over 60% in size
Target sequence (P51450 whole entry, looked up, the tested form may be a part): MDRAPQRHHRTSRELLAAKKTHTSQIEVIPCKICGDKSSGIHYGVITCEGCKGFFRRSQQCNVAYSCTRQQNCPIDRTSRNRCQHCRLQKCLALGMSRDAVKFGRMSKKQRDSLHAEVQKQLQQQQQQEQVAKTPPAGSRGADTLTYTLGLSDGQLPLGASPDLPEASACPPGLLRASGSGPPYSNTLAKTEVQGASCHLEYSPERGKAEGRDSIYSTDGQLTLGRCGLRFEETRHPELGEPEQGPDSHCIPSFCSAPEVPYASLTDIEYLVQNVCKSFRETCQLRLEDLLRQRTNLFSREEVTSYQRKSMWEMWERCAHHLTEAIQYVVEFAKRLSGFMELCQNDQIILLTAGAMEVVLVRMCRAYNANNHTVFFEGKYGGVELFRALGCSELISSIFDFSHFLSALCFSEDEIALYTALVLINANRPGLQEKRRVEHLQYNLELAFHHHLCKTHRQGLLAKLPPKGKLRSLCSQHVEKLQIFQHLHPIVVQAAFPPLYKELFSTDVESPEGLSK
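In this cell-based reporter format, copper sulfate (700 uM final) drives Gal4–ROR gamma fusion expression from a metallothionein promoter in Drosophila Schneider cells; compounds preincubated 1 hr, reporter read after 20 hr at ambient temperature.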
IL-1B inflam inh – inflammasome signaling inhibition, IL-1 beta readout. activity change, % at 57.5 µM. 360,000 tested, 4.7% active. AID 743279. THP-1 LPS/ATP IL-1B secretion, AlphaLISA, 16 h; active compounds read low; in the data active = activity change below about -50%; inconclusive = mostly about -30% to -49%
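THP-1 cells pretreated 1 hr with compounds (up to 57.5 uM final), then stimulated with LPS (250 ng/mL final) plus ATP (1.25 mM final); secreted IL-1B measured by AlphaLISA after 16 hr, decreased signal indicating inhibition.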
VP16 counter – counter-screen for ROR gamma inhibitors: Gal4-VP16 reporter | 310,000 tested, 3.5% active | Drosophila S2 Gal4-VP16 UAS-luciferase, luminescence, 20 h | AID 2546 | Potency, µM (doses to about 53.6 µM), most hits filed as inhibitors;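 also: Gal4-VP16 expression switched on by copper sulfate through the metallothionein promoter; nearly all actives have a fitted effect of over 50% in size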
Numbers stand for hits; n = inactive; u = inconclusive; x = not tested or not shown; [ ] = another dose, or the depositor's remark. Compounds with a hit are over-represented: about 11% of the library has one in this group of screens. Unless noted, calls follow the shape of the dose curve; as a rule, active = well fitted curve in the direction sought with a large enough effect; inconclusive = small, poorly fitted or top-dose-only effect, or another doubt; inactive = no such curve, though single readings can be large; an effect the other way counts as inactive or inconclusive.

SMILES	SW480 rerep	MCF10A rereplic	RORg inh	IL-1B inflam inh	VP16 counter
O=C(COC(=O)c1ccccc1)Nc1cccc(S(=O)(=O)N2CCCCC2)c1	n	n	x	n	x
CCOCCCN(C(=O)Cn1nnc(-c2ccc(C)o2)n1)C(C(=O)NC1CCCC1)c1ccco1 (configuration not stated)	n	n	n	n	n
CN1CCC2(CC1)N=C(c1ccc(F)cc1)C(=S)N2C(=O)c1ccccc1	x	u	u	n	u
CC1=CN2C(=NC(=O)CC2(C)C(=O)N(CC(=O)NC2CCCC2)Cc2ccc(Cl)cc2)C=C1 (configuration not stated)	n	n	n	n	n
C/C(=N\OCC(=O)Nc1ccc(OC(F)(F)F)cc1)c1ccc2c(c1)OCCO2	n	u	u	-69.4	u
CCOc1ccc(/C=N/NC(=O)c2ccc(Cn3cc([N+](=O)[O-])cn3)o2)cc1	n	n	n	n	n
Cc1cc(C)cc(NC(=O)Cn2nnc(C(=O)NCc3ccc(F)cc3)c2N)c1	29.1µM	u	n	n	n
O=C(Nc1ccc(Cl)cc1)Nc1nnc(CSc2ccc(Cl)cc2)s1	u	u	n	-58	n
CNc1nc(-c2ccc3c(c2)CCN3C(=O)c2ccc(F)cc2)cs1	n	n	n	n	n
NS(=O)(=O)c1ccc(-c2ccc(/C=N/NC(=O)c3ccccc3O)o2)cc1	u	n	3.5µM	u	18µM
Clc1ccc2nc(-c3ccccn3)c(Nc3ccc4c(c3)OCO4)n2c1	n	n	7.9µM	n	u
CCCn1c(N)c(N(CCOC)C(=O)COC(=O)CSc2cc(C)c3ccccc3n2)c(=O)[nH]c1=O	n	n	x	n	x
Cc1cc(N2CCN(C(C(=O)NC3CCCC3)c3ccc(-c4ccccc4)cc3)CC2)c2ccccc2n1 (configuration not stated)	x	x	x	n	x
c1ccc2c(c1)c1ccccc1n1c(-c3ccc4c(c3)OCO4)nnc21	n	n	n	-56.6	n
C[C@@H]1C[C@@H]2OC(=O)[C@]3(C)[C@H]2[C@@H](OC3(C)O)[C@]2(C)C(=O)C=C[C@H]12 (some centres not stated)	u	u	n	-90	n
COc1ccc(NC(=O)CCc2nnc3ccc(N4CCN(c5cccc(OC)c5)CC4)nn23)cc1	n	n	n	n	n
Cc1ccnc(NC(=O)CNC(=O)c2ccco2)c1	n	n	x	n	x
CC(C)c1ccc(O)c(NC(=O)c2ncn[nH]2)c1	n	n	n	n	n
N=c1c2c(-c3ccccc3)c(-c3ccccc3)n(Cc3ccco3)c2ncn1Cc1ccccc1	n	n	u	n	u
Cc1ccc(CNC(=O)COC(=O)Cc2ccc(-c3ccccc3)cc2)cc1	u	u	n	n	n
C/C(=N\NC(=O)c1ccc(O)cc1)c1ccc(N2CCOCC2)cc1	n	n	1.78µM	n	u
CN(CC(=O)Nc1ccccc1Br)C(=O)CCc1nc2ccccc2c(=O)[nH]1	n	n	x	n	x
COc1ccc(OC)c(/C=N/NC(=O)CCN2CCN(C(c3ccccc3)c3ccccc3)CC2)c1	n	14.6µM	10µM	n	u
CCCCN(C)CCCNC(=O)c1cn(CC)c2ccc(S(=O)(=O)N3CCc4ccccc4C3)cc2c1=O	u	n	n	-63	n
CCCCC(=O)NNC(=S)NC(=O)c1ccc([N+](=O)[O-])cc1	n	u	2.51µM	n	11.2µM
SMILES	SW480 rerep	MCF10A rereplic	RORg inh	IL-1B inflam inh	VP16 counter
CC1CCN(C(=O)CSc2nc(=O)n3ccccc3n2)CC1	n	n	x	n	x
COc1ccccc1NC1=C(Cl)C(=O)N(C2CCCCC2)C1=O	u	n	n	n	n
Cc1c(Cl)ccc(S(=O)(=O)N2CCN=C2c2ccccc2)c1Cl	n	n	n	n	n
Clc1nc2c(-c3ccccc3)nnn2c2ccccc12	u	3.7µM	n	-84	n
O=C(Nc1ccc2c(c1)OCO2)c1ccc2sc([C@H]3C[C@H](O)[C@@H](CO)O3)nc2c1	x	x	x	n	x
Cc1ccc(C(C)C)c(OCC(=O)Nc2ccc(Cl)cn2)c1	n	u	n	n	n
Cc1ccc(C(C)C)cc1OCC(=O)NC1CCCCCCC1	u	u	x	-57	x
CC12CCC(C(=O)Nc3ccc(SC(F)F)cc3)(CC1=O)C2(C)C (configuration not stated)	u	u	n	-81	n
Cc1ccc(NC(=O)c2cc(-n3cnnc3)ccc2Cl)cc1	n	n	n	n	n
Clc1ccccc1-c1cnc2sc(NCc3ccc4c(c3)OCO4)nn12	x	x	x	n	x
O=C(Cc1cccs1)Nc1ccc(Cl)c(S(=O)(=O)N2CCOCC2)c1	5.8µM	n	x	n	x
CN(C)c1ccc(C(C(=O)NCc2ccccc2)N(Cc2ccco2)C(=O)c2snc(C(N)=O)c2N)cc1 (configuration not stated)	n	n	n	-72.0	n
O=C(O)/C=C/C(=O)c1ccc2c(c1)CCc1ccccc1-2	4.1µM	3.7µM	x	-104	x
CCN(CC)CCn1c(NS(=O)(=O)c2ccc(Cl)cc2)nc2ccccc21	n	n	n	n	n
O=C(CSc1nc(C2CC2)nc2ccccc12)N1CCCCC1	n	n	n	-95	n
CCOC(=O)c1sc(NC(=S)NC(=O)c2ccccc2)nc1C	n	n	n	n	n
CCCCCCN1C[C@@H](n2cc(COC(=O)c3ccccc3)nn2)[C@H](O)C[C@@H]1c1ccc(OC)cc1	x	x	x	n	x
O=C1N/C(=C\c2ccc(O)cc2)C(O)=C1C=NCc1ccccc1	n	10µM	4µM	n	u
CCc1cc(=O)oc2c(C)c(OCC(=O)N3CCCc4ccccc43)ccc12	n	n	11µM	n	u
CC(C)[C@H](NC(=O)N1c2ccccc2NC(=O)[C@@H]1C(C)C)C(=O)N[C@H](Cc1ccccc1)C(=O)O	n	n	n	n	n
CCOC(=O)/C(C#N)=C1/C=C(C)NC(c2ccccc2O)=N1	n	6.51µM	u	-63.9	u
COc1ccc(Nc2c(-c3ccc(F)cc3)nc3nc(C)cc(C)n23)cc1	x	x	x	n	x
Cc1ccc(C(=O)N/N=C/c2ccc(N3CCOCC3)cc2)c(C)c1	n	n	n	n	n
Cc1cc(C(O)c2ncc(-c3ccccc3F)[nH]2)ccc1F (configuration not stated)	x	x	x	n	x
Cc1ccc(C)c(NC(=O)CCC(=O)N/N=C/c2ccc[nH]2)c1	n	n	n	n	n
SMILES	SW480 rerep	MCF10A rereplic	RORg inh	IL-1B inflam inh	VP16 counter
CCOC(=O)N1CCN(c2ncnc3c2[nH]c2ccc(OC)cc23)CC1	n	n	n	n	n
CCc1ccc(C(=O)CSC2=C(C#N)C(c3ccco3)C(C(C)=O)=C(C)N2)cc1 (configuration not stated)	x	x	6.3µM	x	u
COc1cccc(NC(=S)NCCc2ccccn2)c1	u	n	u	n	18µM
O=C(NC(=S)Nc1ccc(F)c(Cl)c1)C1CC1	n	n	5.62µM	n	7.08µM
C=CCn1c(COc2ccc(Cl)cc2)nnc1SCC(=O)Nc1ccc(S(N)(=O)=O)cc1	n	n	n	n	n
O=[N+]([O-])c1cc([N+](=O)[O-])c2cccnc2c1Oc1ccccc1O	n	u	17.8µM	n	u
O=C1ON=C(c2ccccc2)/C1=C/c1ccc(-c2ccccc2[N+](=O)[O-])o1	u	u	u	-110	10µM
O=C(/C=C/c1ccccn1)c1cc(Cl)cc(Cl)c1O	16.4µM	20.6µM	n	-80.4	n
CC(c1ccco1)N(C(=O)c1ccccc1NS(=O)(=O)c1ccc(Cl)c([N+](=O)[O-])c1)c1ccccn1 (configuration not stated)	n	23.1µM	n	-85.6	n
CC(C)CC(C)c1cc(N)nc2nc3ccccc3n12 (configuration not stated)	n	u	16µM	n	n
Cc1ccccc1-n1c(C)n[nH]c1=S	15µM	9.2µM	u	n	n
O=C(Oc1cc(=O)oc2ccccc12)c1ccccc1	4.11µM	7.31µM	n	n	n
